The results in this text go back to PubChem BioAssay (NCATS).

Records with an inconclusive call do not appear. The source made the active and inactive calls. Unless noted, calls follow the shape of the dose curve; as a rule, active = well fitted curve in the direction sought with a large enough effect; inconclusive = small, poorly fitted or top-dose-only effect, or another doubt; inactive = no such curve, though single readings can be large; an effect the other way counts as inactive or inconclusive.

Assay [1] addresses T1, Tyrosine-protein phosphatase non-receptor type substrate 1 (Homo sapiens) + Leukocyte surface antigen CD47 (Homo sapiens) (UniProt P78324+Q08722). Briefly: CD47-SIRPalpha protein protein interaction - LANCE assay qHTS validation (AID 1347057; active = well fitted curve in the direction sought with a large enough effect in the signal ratio, with a control signal flat, not every such curve was filed as active; the % refers to the signal ratio; also: series mostly up to about 38 µM). Put shortly:
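First, His-tagged CD47 and Eu-labelled anti-His antibody met the compound for 30 min; next, site-specifically biotinylated SIRPalpha was added for 30 min; finally streptavidin-APC was added before reading the TR-FRET ratio.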

The target in assay [2] is T1, Tyrosine-protein phosphatase non-receptor type substrate 1 (Homo sapiens) + Leukocyte surface antigen CD47 (Homo sapiens). Briefly: CD47-SIRPalpha protein protein interaction - HTRF assay qHTS validation (AID 1347058; active = well fitted curve in the direction sought with a large enough effect in the signal ratio, not every such curve was filed as active; the % refers to the signal ratio; also: series mostly up to about 38 µM). The method, boiled down: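 TR-FRET read (Ch1/Ch2 ratio) of soluble extracellular CD47 and Avi-biotinylated SIRPalpha domains in PBS pH 7.4 with 0.05% IGEPAL; 7-point compound titration. Sequential 30 min room-temperature steps; non-biotinylated SIRPalpha as control inhibitor.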
Background: TR-FRET usually uses a lanthanide donor and a delayed reading to cut background.

Assay [3] has the same target. The assay is described as follows: CD47-SIRPalpha protein protein interaction - Alpha assay qHTS validation (AID 1347059).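 Also: bead proximity luminescence from CD47 binding SIRPalpha after compound preincubation with SIRPalpha.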 Put shortly: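 Soluble extracellular domains: Avi-tag biotinylated SIRPalpha (25 nM) preincubated 30 min RT with compound, then 6His-CD47 (12.5 nM) 30 min; Ni-NTA acceptor and streptavidin donor beads (10 ug/mL) 30 min, AlphaScreen read. PBS pH 7.4, 0.05% IGEPAL.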
A general note: In qHTS, concentration-response curves come from the screen itself.

For assay [4], the target named is Parathyroid hormone/parathyroid hormone-related peptide receptor (Homo sapiens) (UniProt Q03431). Briefly: qHTS for PTHR1 Agonists: Optimization Screen against the NCGC LOPAC library (AID 1347079).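 Also: GloSensor cAMP luminescence in HEK-293 GP2 cells expressing human PTHR1 with IBMX.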 The method, boiled down: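 Agonist readout: GloSensor cAMP luminescence, read after 15 min at room temperature. HEK-293-derived GP2 line carries PTHR1; compounds tested as a titration for 1 hr at 37C in presence of IBMX. M-PTH (1-15) served as control.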

A short description of assay [5]: NS1 protein of Zika virus - qHTS assay to identify small molecule inhibitors in human HEK 293 cells (AID 1347053). Also: nearly all actives have a fitted effect of over 55% in size. Also: potency is read from the fitted curve at half-maximal effect. The method, boiled down: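 HEK 293 cells pretreated with compound for 1 h, then infected with ZIKV MR766 (MOI 0.5) for 24 h at 37 C. NS1 detected by TR-FRET with two anti-NS1 antibodies; normalized to uninfected (0%) and infected (100%) wells.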
The nature of assay [6]: qHTS of pediatric cancer cell lines to identify multiple opportunities for drug repurposing: Primary screen for TC32 cells (AID 1347089). Also: nearly all actives have a fitted effect of over 60% in size. Put shortly:
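Luminescent CellTiter-Glo read-out of metabolically active TC32 cells after 48 h compound exposure. Primary: MIPE 11-point, 0.78 nM–46 µM; NPC 8-point, 0.59 nM–46 µM. Confirmatory: 11-point dilutions.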

Assay [7] is described as follows: qHTS of pediatric cancer cell lines to identify multiple opportunities for drug repurposing: Primary screen for DAOY cells (AID 1347090). Also: nearly all actives have a fitted effect of over 55% in size. Also: potency is read from the fitted curve at half-maximal effect. The method, boiled down:
(§1)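 Eight- or eleven-point concentration series, 48 h treatment at 37 degrees C in growth media; readout CellTiter-Glo luminescence. Potency and efficacy were taken from the concentration-response curves.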

Assay [8] in a line: qHTS of pediatric cancer cell lines to identify multiple opportunities for drug repurposing: Primary screen for SJ-GBM2 cells (AID 1347091). Also: potency is read from the fitted curve at half-maximal effect. The method, boiled down: as §1
The nature of assay [9]: qHTS of pediatric cancer cell lines to identify multiple opportunities for drug repurposing: Primary screen for A673 cells (AID 1347092). Also: nearly all actives have a fitted effect of over 45% in size. Also: potency is read from the fitted curve at half-maximal effect. Put shortly: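 A673 cells (500-1,000 cells/well in growth media) were pre-incubated 5 h at 37 degrees C, then exposed to compounds for 48 h. Viability was read as CellTiter-Glo luminescence; concentration-response curves came directly from the primary screen.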

Assay [10] in a line: qHTS of pediatric cancer cell lines to identify multiple opportunities for drug repurposing: Primary screen for SK-N-MC cells (AID 1347093). Also: potency is read from the fitted curve at half-maximal effect. The method, boiled down:
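Metabolically active cells were quantified by ATP-dependent luminescence (CellTiter-Glo, 15 min at room temperature) following 48 h treatment. Cells had been plated at 500-1,000 per well and settled for 5 h beforehand.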

Assay [11] can be described thus: qHTS of pediatric cancer cell lines to identify multiple opportunities for drug repurposing: Primary screen for BT-37 cells (AID 1347094). Also: series mostly up to about 57 µM. The method, boiled down:
(§2)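 Viability was measured as metabolically active cells after 48 hours of treatment, read by CellTiter-Glo luminescence. Compounds were tested at multiple final concentrations, giving concentration-response curves.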

Assay [12] is described as follows: qHTS of pediatric cancer cell lines to identify multiple opportunities for drug repurposing: Primary screen for NB-EBc1 cells (AID 1347095). Also: potency is read from the fitted curve at half-maximal effect. Put shortly:
as §2

Assay [13] in a line: qHTS of pediatric cancer cell lines to identify multiple opportunities for drug repurposing: Primary screen for U-2 OS cells (AID 1347096). Also: nearly all actives have a fitted effect of over 50% in size. The method, boiled down:
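Cells (500-1,000/well) in growth media were settled 5 h at 37 degrees C, then given compounds for 48 h. Viability was read as CellTiter-Glo luminescence. Primary runs used MIPE at 11 points (0.78 nM-46 µM) and NPC at 8 points (0.59 nM-46 µM); follow-ups used 11 points.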

Assay [14] is described as follows: qHTS of pediatric cancer cell lines to identify multiple opportunities for drug repurposing: Primary screen for SK-N-SH cells (AID 1347098).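 Also: DMSO served as neutral control and bortezomib at 2.3 µM as positive control; nearly all actives have a fitted effect of over 65% in size.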 The method, boiled down: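 Cells (500-1,000/well) rested 5 h, then received compounds for 48 h; metabolically active cells were measured by CellTiter-Glo luminescence. Final concentrations spanned up to 46 µM (MIPE, 11-point) or 0.59 nM-46 µM (NPC, 8-point) in primary screens, 11-point in follow-ups.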

The nature of assay [15]: qHTS of pediatric cancer cell lines to identify multiple opportunities for drug repurposing: Primary screen for NB1643 cells (AID 1347099). Also: nearly all actives have a fitted effect of over 50% in size. Also: potency is read from the fitted curve at half-maximal effect. Put shortly: as §2
Assay [16] in a line: qHTS of pediatric cancer cell lines to identify multiple opportunities for drug repurposing: Primary screen for Saos-2 cells (AID 1347097). Also: nearly all actives have a fitted effect of over 40% in size. Also: potency is read from the fitted curve at half-maximal effect. The method, boiled down: as §2

Sequence of Parathyroid hormone/parathyroid hormone-related peptide receptor (Homo sapiens) (Q03431 whole entry, looked up): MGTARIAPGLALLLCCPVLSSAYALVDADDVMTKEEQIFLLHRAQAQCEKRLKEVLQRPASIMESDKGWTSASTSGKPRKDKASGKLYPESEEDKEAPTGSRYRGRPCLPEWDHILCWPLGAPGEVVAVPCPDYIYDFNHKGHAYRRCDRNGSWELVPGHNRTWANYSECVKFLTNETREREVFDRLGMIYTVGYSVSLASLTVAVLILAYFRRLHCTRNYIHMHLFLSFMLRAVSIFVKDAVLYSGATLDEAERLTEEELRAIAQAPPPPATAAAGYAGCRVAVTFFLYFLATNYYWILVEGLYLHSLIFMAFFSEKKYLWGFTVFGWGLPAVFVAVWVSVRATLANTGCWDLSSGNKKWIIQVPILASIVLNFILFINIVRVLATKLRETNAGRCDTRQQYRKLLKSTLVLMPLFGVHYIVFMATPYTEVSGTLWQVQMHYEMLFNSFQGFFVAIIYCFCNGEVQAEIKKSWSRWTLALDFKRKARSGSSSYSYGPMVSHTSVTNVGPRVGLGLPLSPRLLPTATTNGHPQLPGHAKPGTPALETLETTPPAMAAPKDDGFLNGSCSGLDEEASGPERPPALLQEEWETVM
T1 sequence (P78324 whole entry, looked up): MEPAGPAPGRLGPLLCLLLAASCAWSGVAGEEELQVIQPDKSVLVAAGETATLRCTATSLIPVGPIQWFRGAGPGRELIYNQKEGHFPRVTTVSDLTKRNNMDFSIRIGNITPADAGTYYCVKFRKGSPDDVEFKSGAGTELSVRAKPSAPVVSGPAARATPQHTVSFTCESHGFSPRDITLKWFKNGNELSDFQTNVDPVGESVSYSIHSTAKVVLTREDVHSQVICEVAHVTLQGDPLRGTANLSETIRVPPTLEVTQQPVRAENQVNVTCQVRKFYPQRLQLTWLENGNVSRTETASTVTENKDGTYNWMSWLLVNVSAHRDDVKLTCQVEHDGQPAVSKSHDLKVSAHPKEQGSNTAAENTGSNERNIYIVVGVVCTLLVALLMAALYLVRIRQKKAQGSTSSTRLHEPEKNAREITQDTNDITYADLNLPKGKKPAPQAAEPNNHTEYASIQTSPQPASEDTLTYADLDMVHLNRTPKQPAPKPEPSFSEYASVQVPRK
T1 sequence (Q08722 whole entry, looked up): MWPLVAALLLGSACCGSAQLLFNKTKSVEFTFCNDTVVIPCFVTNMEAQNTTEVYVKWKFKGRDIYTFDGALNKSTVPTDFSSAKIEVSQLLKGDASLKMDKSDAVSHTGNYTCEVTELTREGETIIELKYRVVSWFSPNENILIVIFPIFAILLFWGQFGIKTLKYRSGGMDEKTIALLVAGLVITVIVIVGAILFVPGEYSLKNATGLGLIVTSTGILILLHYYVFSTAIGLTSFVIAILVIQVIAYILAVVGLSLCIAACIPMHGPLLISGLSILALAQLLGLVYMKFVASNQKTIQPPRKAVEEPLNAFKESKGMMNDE

Turning to `NS(=O)(=O)C#Cc1ccccc1`, the Potency entry in assay [1], in [3] and in [4] was “inactive” in each case. In addition, the outcome in [2] was inactive.

Take `Ic1ccc(N2CCN(Cc3c[nH]c4ncccc34)CC2)cc1`: the Potency entry in assay [4] is “inactive”.

In the case of `Cc1ccc2c(n1)Oc1ccc(C(C)C(=O)OCC(=O)N(C)C)cc1C2` (configuration not stated), the Potency result in assay [5], in assay [6], in [7], in assay [8], in assay [9] and in assay [10] was “inactive” throughout. In addition, the Potency entry in [11], in assay [12], in assay [13], in assay [14] and in assay [15] was “inactive” in each case.

For `CNC(=O)c1c(I)c(NC(=O)CCCCC(=O)Nc2c(I)c(C(=O)O)c(I)c(C(=O)NC)c2I)c(I)c(C(=O)O)c1I`, the Potency entry in assay [5], in [6], in assay [7], in assay [8], in assay [9] and in assay [10] was “inactive” in each case. In addition, the Potency entry in [11], in assay [12], in [13], in assay [16], in assay [14] and in [15] was “inactive” in each case.

As to `O=C1CN(/N=C/c2ccc([N+](=O)[O-])o2)C(=O)N1`, the Potency entry in [5], in assay [7], in assay [8], in assay [10], in [11] and in [12] was “inactive” in each case. Moreover, the Potency result in [13], in assay [16], in assay [14] and in [15] was “inactive” throughout.

Turning to `Cc1cc2c(cc1Cl)N(C(=O)Nc1ccc(Oc3cccnc3C)nc1)CC2`, the Potency entry in assay [1], in [3] and in [4] was “inactive” each time. For the same compound, the outcome in assay [2] was inactive.

As to `CCCCC1C(=O)N(c2ccccc2)N(c2ccc(O)cc2)C1=O` (configuration not stated), the Potency is 3.98 µM (active) in [5]; 5.31 µM (active) in [7]; 10.6 µM (active) in [8]; 10.6 µM (active) in [9]; 2.66 µM (active) in assay [10]; 2.99 µM (active) in assay [12]. The Potency in assay [16] is 16.8 µM (active); in assay [15] it was 6.68 µM (active).

Consider `Nc1ccn([C@H]2O[C@H](CO)[C@@H](O)C2(F)F)c(=O)n1`, for which the Potency result in [1] and in assay [3] was “inactive” throughout. For the same compound, the outcome in assay [2] was inactive.

Take `CC(C)(C)c1nnc(NS(=O)(=O)c2ccc(N)cc2)s1`: the Potency result in assay [5], in [6], in assay [7], in [8], in assay [9] and in assay [10] was “inactive” each time. The Potency result in assay [11], in assay [12], in assay [13], in assay [14] and in assay [15] was “inactive” each time.

Turning to `COC(=O)C1=C(C)NC(C)=C(C(=O)OCC(C)C)C1c1ccccc1[N+](=O)[O-]` (configuration not stated), the Potency result in assay [5], in [6], in assay [7], in assay [8] and in assay [16] was “inactive” in each case.

In the case of `CCCCCCCCCCCCCCCCCC(=O)NCC(COP(=O)([O-])OCC[N+](C)(C)C)OCC` (configuration not stated), in assay [4], the Potency entry was “inactive”.

As for `Clc1ccccc1-c1nc(-c2ccncc2)no1`, the Potency result in assay [5], in assay [6], in assay [7], in [8], in assay [9] and in assay [10] was “inactive” each time. In addition, the Potency result in assay [11], in [12], in [13], in [16] and in assay [15] was “inactive” throughout.

As to `Nc1cc(-c2ccncc2)c[nH]c1=O`, the Potency entry in assay [5], in assay [6], in assay [7], in assay [8], in [9] and in assay [10] was “inactive” each time. For the same compound, the Potency entry in assay [11], in [13], in [16], in [14] and in [15] was “inactive” in each case.
